Sampled rows, rich in hits. Any-hit rate of the full collection: about 2.5%.
PG9 binder: PG9 antibody binding by small molecule | inhibition, % at 6.7 µM | AID 624416 | 360,000 tested, 0.43% active | TR-FRET gp120-PG9 antibody binding; in the data active = inhibition above about 8.5%
Exocytosis inh: blocks lytic granule exocytosis. inhibition, % at 10 µM. TALL-104 LAMP-1 surface exposure, flow cytometry; cells stimulated with thapsigargin and PMA. AID 651702. 360,000 tested, 0.66% active;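 active = inhibition above about 55%, limit read from the data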
ABCB6 inh MLPCN: human ABCB6 transporter inhibition; Q9NP58; K562-ABCB6 porphyrin accumulation, flow cytometry, 1 h; active compounds read low; fluorescence ratio to DMSO, % at 10 µM; 360,000 tested, 0.19% active;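 active = fluorescence ratio to DMSO below 75%, the collection mean minus 3 SD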;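 note: signal is porphyrin accumulated inside mitochondria; lower ratio means ABCB6 inhibition with less porphyrin fluorescence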
Target sequence (Q9NP58 whole entry, looked up): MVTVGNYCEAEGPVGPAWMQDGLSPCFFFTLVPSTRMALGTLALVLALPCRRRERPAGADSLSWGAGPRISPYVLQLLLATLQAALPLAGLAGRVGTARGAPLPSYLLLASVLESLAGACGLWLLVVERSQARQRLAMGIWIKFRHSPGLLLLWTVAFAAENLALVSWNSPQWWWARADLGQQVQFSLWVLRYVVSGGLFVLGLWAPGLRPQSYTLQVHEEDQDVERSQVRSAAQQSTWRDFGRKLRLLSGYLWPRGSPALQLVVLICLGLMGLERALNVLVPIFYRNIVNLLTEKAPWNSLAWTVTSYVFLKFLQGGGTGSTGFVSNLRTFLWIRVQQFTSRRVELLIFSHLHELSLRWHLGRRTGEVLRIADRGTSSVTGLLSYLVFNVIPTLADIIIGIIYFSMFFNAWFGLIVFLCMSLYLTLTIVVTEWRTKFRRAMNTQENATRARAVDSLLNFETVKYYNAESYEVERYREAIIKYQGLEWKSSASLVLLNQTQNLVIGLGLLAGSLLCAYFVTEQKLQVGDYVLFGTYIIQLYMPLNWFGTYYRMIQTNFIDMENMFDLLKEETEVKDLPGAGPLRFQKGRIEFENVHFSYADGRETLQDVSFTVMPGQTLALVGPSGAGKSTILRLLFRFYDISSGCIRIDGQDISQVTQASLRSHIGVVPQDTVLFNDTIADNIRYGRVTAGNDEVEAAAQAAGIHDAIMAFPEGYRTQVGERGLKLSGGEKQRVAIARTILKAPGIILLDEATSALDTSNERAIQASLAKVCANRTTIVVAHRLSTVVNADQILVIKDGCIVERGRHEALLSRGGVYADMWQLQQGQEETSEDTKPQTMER
rCAG binder: r(CAG) repeat RNA binding | TO-PRO-1 dye displacement fluorescence | inhibition, % at 3 µM | 370,000 tested, 1.3% active | AID 651821;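 active = inhibition above the plate cutoff, the mean of all test compounds on that plate plus 3 SD, cut at about 35% in these data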;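 note: higher means more dye released from RNA so lower well fluorescence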
Granule exo CP1: lytic granule exocytosis inhibition | inhibition, % at 10 µM | 1,500 tested, 11% active | shares compounds with Exocytosis inh | TALL-104 cells, LAMP-1 externalization, flow cytometry; stimulated with PMA plus thapsigargin; in the data active = inhibition above about 60%
Hits are given with their value; - = inactive; . = no result shown.

SMILES	PG9 binder	Exocytosis inh	ABCB6 inh MLPCN	rCAG binder	Granule exo CP1
CC(NCCCOc1cccc2ccccc12)c1ccccc1 (configuration not stated)	-	61	-	-	-
CC1CC(C)(C)Nc2ccc(OC(=O)c3ccco3)cc21 (configuration not stated)	-	82	-	-	-
NC(=O)c1ccc(NC(=O)c2ccc3c(c2)CCN3S(=O)(=O)c2ccccc2)cc1	-	71.9	-	-	-
c1ccc(CN2CCN(c3nc(NCc4ccco4)c4ccccc4n3)CC2)cc1	-	67	-	-	-
COC(=O)c1ccc(CCc2cc(O)c(Br)cc2O)cc1	-	98	-	-	77
CCOc1ccc(Nc2ccnc3cc(Cl)ccc23)cc1	-	-	-	-	.
COC(=O)[C@]12C[C@H](CC(=O)N3CCCCC3)C(=O)N(CCC3=CCCCC3)C1=C[C@H](C1CCCC1)O[C@@H]2C	.	.	.	-	.
Cc1cc(C)cc(NC(=O)COC(=O)COc2ccc(N(C)S(=O)(=O)c3cccs3)cc2)c1	-	-	-	-	.
Cc1cncn1CCc1nc2c3ccccc3nc(SCC(=O)Nc3cccc(Cl)c3)n2n1	-	68	-	-	81
CCOc1ccc(NC(=O)C2CCCN2S(=O)(=O)c2ccc(OCC)cc2)cc1 (configuration not stated)	-	56	-	-	-
Cc1ccsc1C(=O)OC(C)C(=O)NC1CCCCC1C (configuration not stated)	-	-	-	-	.
CN(C)S(=O)(=O)c1ccc(C(=O)OCC2CCCO2)cc1 (configuration not stated)	-	-	-	-	.
COCCNC(=S)N(CCc1c(C)[nH]c2ccc(Cl)cc12)Cc1cccs1	-	104	-	-	-
CCOC(=O)C1(CCOc2ccccc2)CCN(Cc2ccc(O)cc2)CC1	-	56	-	-	-
COc1ccc(C(=O)Nc2ccc(Cl)cc2C(=O)NCc2ccco2)cc1OC	-	60	-	-	-
CCOC(=O)C1=C(C)N(c2ccccc2)C(=O)C1	-	100	-	-	-
CCCCC[C@@H](C)N1C[C@H](COCc2ccccc2)Oc2cc(N3CC[C@@H](N(C)C)C3)ccc2S1(=O)=O	-	74	-	-	72
Nn1c(SCC(=O)NC2CCCCC2)nnc1-c1ccc(Cl)cc1	-	-	-	-	.
CCOc1ccccc1CNC(=O)Cn1ccc2cc(S(=O)(=O)N3CCCC3)ccc21	-	-	-	-	.
CC(C)c1ccc(-c2nc(N3CCCCC3)[nH]c(=O)c2C#N)cc1	-	-	-	-	.
CCc1ccccc1NC(=O)CN(c1ccc(OC)cc1OC)S(=O)(=O)c1ccccc1	-	70	-	-	-
CCCCOCCCNC(=O)C[C@@H]1C(=O)N(Cc2ccc(OC)cc2)/C2=C/CCCCC[C@@]21C(=O)OCC	.	.	.	-	.
CC1CCN(CC(=O)N2CCN(c3ccccc3)CC2)CC1	-	-	-	-	.
CC(C)c1ccc(NC(=O)N2CCc3ccccc3C2)cc1	-	-	-	-	.
CCOC(=O)N1CCN(CCC(=O)c2ccc(Br)cc2)CC1	-	88	-	-	-
SMILES	PG9 binder	Exocytosis inh	ABCB6 inh MLPCN	rCAG binder	Granule exo CP1
COc1ccc(-c2cc(NC=O)c3ncc(-c4cccc(OC)c4)n3c2)cc1	-	63	-	-	74
CCOC(=O)Nc1sc2c(c1C(=O)OCC)CCC2	-	-	-	-	.
CCc1ccc([C@H]2C(C(=O)O)=C[C@@H](CC)N2S(=O)(=O)c2ccc(C)cc2)cc1	-	-	-	-	.
Fc1cccc(Cc2c(-c3ccco3)nc3ccc(Cl)cn23)c1	.	58	-	.	-
CCn1c(N2CCN(C(=O)c3ccco3)CC2)nc2ccccc21	-	-	-	-	.
COc1ccc(CNC(=O)C(c2ccc(C)o2)N(Cc2cccs2)C(=O)Cc2cccs2)cc1 (configuration not stated)	-	77	-	-	-
COc1ccc(N2CCN(c3ncnc4scc(-c5ccc(C)cc5)c34)CC2)cc1	-	80	-	-	-
CCOC(=O)c1c(CSCc2ccccc2)oc2ccc(O)c(CN(C)C)c12	-	85	-	-	-
O=C(CSc1nc(=O)n2ccccc2n1)NCc1ccccc1	-	-	-	-	.
CCn1c(SCC(=O)Nc2ccc(NC(=O)c3ccco3)c(OC)c2)nc2ccccc2c1=O	-	-	-	-	.
Cc1csc2sc(-c3ccnc(SCC(=O)NCc4ccccc4)n3)c(C)c12	-	66	-	-	-
OC(CNCC(c1ccc(Cl)cc1Cl)c1c[nH]c2ccccc12)c1ccccc1 (configuration not stated)	-	100	-	-	88
CCCCn1[nH]c(-c2ccccc2)cc1=O	-	-	-	-	.
O=c1c2cc3c(=O)n(-c4ccccc4O)c(=O)c3cc2c(=O)n1-c1ccccc1O	-	-	-	-	.
CS(=O)(=O)N(Cc1ccccc1)c1ccc(C(=O)Nc2ccccc2Sc2ccccc2)cc1	-	-	-	-	.
COc1ccc(C(=O)C2CCCN(Cc3cccn3-c3ccc(Cl)cn3)C2)c(OC)c1 (configuration not stated)	-	68	-	-	-
COc1ccc(C(C(=O)NCc2ccccc2)N(C(=O)c2snc(C(N)=O)c2N)c2ccccc2OC)cc1 (configuration not stated)	-	65	-	-	-
COc1ccccc1N(CC(=O)NCc1ccccc1C)S(=O)(=O)c1ccc(C)cc1	-	63	-	-	-
CCOc1ccc(S(=O)(=O)n2cc(-c3ccccc3)c(N)n2)cc1	-	67	-	-	-
COc1cccc(CN(C)C(c2ccccc2)c2ccccc2)c1OC	-	89	-	-	-
CCOC(=O)C1(CCOc2ccccc2)CCN(Cc2ccc(OC)c(COC)c2)CC1	-	74	-	-	-
CCOC(=O)C1=CCC(c2ccc(Cl)cc2)N(S(=O)(=O)c2ccc(C)cc2)C1 (configuration not stated)	-	-	-	-	.
COc1ccc(OC)c(C2=Nn3c(nnc3C3CCCCC3)SC2)c1	-	73	-	-	-
COc1ccc(-c2nc(N)nc(C)c2-c2ccc(Cl)cc2)c(O)c1	-	61.4	-	-	-
CC1CC(=O)c2cnc(N3CCOCC3)nc2C1 (configuration not stated)	-	100	-	-	-
SMILES	PG9 binder	Exocytosis inh	ABCB6 inh MLPCN	rCAG binder	Granule exo CP1
Cc1ccc(-n2nnc3c(=O)oc4ccccc4c32)cc1	-	94	-	-	83
Fc1ccc(CNCCC(Cc2ccccc2)c2ccco2)cc1 (configuration not stated)	-	78.5	-	-	-
CCc1ccc(NC(=O)CSc2nc3ccccc3c(=O)n2CCCN2CCC(C)CC2)cc1	-	87	-	-	-
O=C(c1ccco1)N1CCN(c2nc3ccccc3n3nnnc23)CC1	-	56	-	-	-
CCc1nc2ccc(C(=O)NC3CCN(Cc4ccccc4)CC3)cn2c1N(C)Cc1cc2ccccc2s1	-	59	-	-	65
CC(C)C(NCC(=O)Nc1ccccc1C(=O)NC1CC1)c1ccccc1 (configuration not stated)	-	-	-	-	.
COc1ccc2ccccc2c1CNC(C)c1ccccc1 (configuration not stated)	-	-	-	-	.
COC(=O)c1c(NC(=O)c2nc3ccccc3s2)sc2c1CC(C)(C)NC2(C)C	-	67	-	-	85
CCN(CC(=O)NCc1cccs1)C(=O)c1cccc(S(=O)(=O)N2CCc3ccccc32)c1	-	65	-	-	-

From PubChem BioAssay
